Experimental data from PubChem BioAssay AID686978 (National Center for Advancing Translational Sciences (NCATS), 2013).
Where “and” joins values, the source holds several entries; their conditions need not be identical. Equal entries are not always repeated. Out of some 420,000 compounds screened, about 64,000 (15%) were called active. About 27% were inconclusive and are not listed. Not all results are given here. A number with no mark means an inactive call. The call rests on the fitted dose curve; in most records, active means well fitted inhibition curve with a large enough effect; inconclusive means small, poorly fitted or top-dose-only effect; inactive means flat fitted curve, though single readings scatter.
On the % scale 0 is the no-effect control and ±100 the full control effect; potency means the concentration at half of the fitted maximal effect.

Assay: qHTS for Inhibitors of human tyrosyl-DNA phosphodiesterase 1 (TDP1): qHTS in cells in absence of CPT; further: nearly all actives have a fitted effect of over 55% in size
Conditions: DT40 Tdp1-/- hTDP1 cells, no CPT, ATP luminescence, 48 h; activity change, negative = growth inhibition: at 46.2 µM (top of the series)
In short: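 Stably hTDP1-transfected Tdp1-null chicken DT40 cells were treated with library compounds minus camptothecin and grown for at least 48 hr at 37 °C, after which cellular ATP was quantified by luminescence.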
In the case of `C=CC[C@H](CC(=O)N(CCO)Cc1ccccc1)C(=O)N[C@@H](COC(=O)[C@@H](CC=C)Cc1ccc(F)cc1)Cc1ccccc1`, the Potency is reported as 20.6 µM (active). In the case of `Cc1ccc(NS(=O)(=O)c2ccc(C)c(NC(=O)COc3ccc4ccccc4c3)c2)c(C)c1`, the Potency is reported as 16.4 µM (active). For `COc1ccccc1C(=O)NNC(=O)c1ccc(NC(=O)c2ccccc2)cc1`, the “activity change, negative = growth inhibition” value was -8.31%. For `O=C(NNc1ccccn1)c1ccc(Cl)nc1`, the “activity change, negative = growth inhibition” value was -0.0188%. With `COc1ccccc1CCNS(=O)(=O)c1cc2c3c(c1)C(C)C(=O)N3CCC2` (stereo not drawn) the Potency was 2.91 µM (active). With `NC(N)=N/N=C/c1ccc(Cl)c([N+](=O)[O-])c1` the Potency was 10.3 µM (active). In the case of `Cc1ccsc1CNn1cnnc1SCc1ccccc1F`, the “activity change, negative = growth inhibition” value is reported as -16.7%. With `COc1ccc(C(=O)O)cc1S(=O)(=O)NC1CCN(Cc2ccccc2)CC1` the “activity change, negative = growth inhibition” value was -23.7%. For `O=C(CCNC(=O)c1ccccc1Cl)NN=Cc1ccco1`, the “activity change, negative = growth inhibition” value was -0.295%. With `COc1cc(NS(=O)(=O)c2ccc(NC(=O)c3ccc(S(=O)(=O)N4CCCCC4)cc3)cc2)ncn1` the Potency was “inactive”. With `Cc1ccnc(N2CCCC(C(=O)NC3CC3)C2)n1` (stereo not drawn) the “activity change, negative = growth inhibition” value was 9.1%. For `CCOc1cccc(/C(O)=C2/C(=O)C(=O)N(CCOC)C2c2ccncc2)c1` (stereo not drawn), the “activity change, negative = growth inhibition” value was -0.467%. With `CCCn1c2ccccc2c2cnn(CC(=O)NCCCN3CCCCC3CC)c(=O)c21` (stereo not drawn) the “activity change, negative = growth inhibition” value was -69.4%. In the case of `O=C(CCNC(=O)c1ccc([N+](=O)[O-])cc1)Nc1ccccc1N1CCOCC1`, the “activity change, negative = growth inhibition” value is reported as 7.42%. With `Cc1c(C)c2ccc(OCC(=O)N3CCC(C(=O)O)CC3)c(C)c2oc1=O` the “activity change, negative = growth inhibition” value was -1.1%. For `O=C(COC(=O)c1cnccn1)Nc1cccc2ccccc12`, the “activity change, negative = growth inhibition” value was -7.74%. In the case of `Cc1cc2cc3c(N)[nH]nc3nc2cc1C`, the “activity change, negative = growth inhibition” value is reported as -21.4%. For `Cc1cccc(NC(=O)CN2CCN(CC(=O)NCC3(N4CCCCC4)CCCCC3)CC2)c1C`, the “activity change, negative = growth inhibition” value was -21%. In the case of `Cc1ccc(Cl)cc1NC(=O)CN1CCN(S(=O)(=O)N2CCOCC2)CC1`, the “activity change, negative = growth inhibition” value is reported as -11.5%. For `CCCCc1nn2c(=O)cc(COC(=O)c3cccc(NC(=O)COc4ccccc4)c3)nc2s1`, the “activity change, negative = growth inhibition” value was -10.2%. In the case of `O=C(COC(=O)c1ccc(O)cc1O)NC(=O)c1ccccc1`, the “activity change, negative = growth inhibition” value is reported as -21.6%. For `O=C(Cn1nc(Cc2cccnc2)c2ccccc2c1=O)NCC1CCCO1` (stereo not drawn), the “activity change, negative = growth inhibition” value was -3.45%. In the case of `O=C(c1cccc(-n2cccc2)c1)N1CCN(S(=O)(=O)c2ccc(F)cc2)CC1`, the “activity change, negative = growth inhibition” value is reported as 4.26%. In the case of `CCOc1ccccc1C1CC(c2cccc(NS(C)(=O)=O)c2)=NN1C(=O)c1ccccc1` (stereo not drawn), the “activity change, negative = growth inhibition” value is reported as -12%. In the case of `CCOc1ccc(S(=O)(=O)NCCC(=O)NCC(C)(C)N2CCOCC2)cc1`, the “activity change, negative = growth inhibition” value is reported as -6.6%. In the case of `CCOCCCNC(=O)c1ccc(CS(=O)(=O)c2cccc(C(F)(F)F)c2)o1`, the “activity change, negative = growth inhibition” value is reported as 6.63%. In the case of `Cc1cccc(C)c1NC(=O)CSc1nnc(-c2ccccc2)n1Cc1ccc2c(c1)OCO2`, the “activity change, negative = growth inhibition” value is reported as -17.4%. In the case of `CC(=O)Nc1ccc(S(=O)(=O)Nc2ccc(N3CCCCC3)cc2)cc1`, the Potency is reported as 2.91 µM (active). For `O=C(NCC1CC1)c1onc(CSc2ccccc2)c1C(=O)NCC1CC1`, the Potency was 20.6 µM (active). In the case of `CCc1ccc(Oc2coc3cc(O)ccc3c2=O)cc1`, the “activity change, negative = growth inhibition” value is reported as -1.36%. For `CSc1ccccc1NC(=O)C(C)N1C(=O)c2ccccc2S1(=O)=O` (stereo not drawn), the “activity change, negative = growth inhibition” value was -7.02%. For `Cc1nc(C)c(C(=O)N(c2ccc(C)c(C)c2)C(C(=O)NCc2ccco2)c2ccccc2)s1` (stereo not drawn), the “activity change, negative = growth inhibition” value was -13%. In the case of `Oc1c(C=Nc2cccc3nsnc23)ccc2ccccc12`, the “activity change, negative = growth inhibition” value is reported as -28.4%. In the case of `CN(C)S(=O)(=O)c1ccc(Oc2ccc(S(=O)(=O)N(C)C)cc2)cc1`, the Potency is reported as 18.4 µM (active). With `CC(C)CCn1c(=O)c2c(nc3n2CCCN3Cc2ccccc2)n(C)c1=O` the Potency was 20.6 µM (active). For `Cc1ccccc1-n1c(SCC(=O)Nc2cccc3ccccc23)nc(O)cc1=O`, the “activity change, negative = growth inhibition” value was 18.6%. In the case of `CCCCNC(=O)N1CCCC(N(C)CCc2ccc(OC)c(OC)c2)C1` (stereo not drawn), the “activity change, negative = growth inhibition” value is reported as 2.85%. In the case of `CCCCNC(=O)CSc1nc2n[nH]c(C)c2c(=N)n1-c1cccc(Cl)c1C`, the Potency is reported as 20.6 µM (active) and 9.2 µM (active). In the case of `CCN(CC)c1ccc(/C=N/NC(=O)CNC(=O)c2cccs2)cc1`, the “activity change, negative = growth inhibition” value is reported as -28%. In the case of `O=[N+]([O-])c1ccc(N2CCN(S(=O)(=O)c3ccccc3)CC2)cc1N1CCc2ccccc2C1`, the “activity change, negative = growth inhibition” value is reported as -4.16%. With `CCOC(=O)N1CCC(N2Cc3cccc(C(=O)Nc4ccc(S(=O)(=O)N(CC)CC)cc4)c3C2=O)CC1` the “activity change, negative = growth inhibition” value was 2.22%. In the case of `COc1ccc(N2C(=O)CC(N3CCC(C(N)=O)CC3)C2=O)cc1` (stereo not drawn), the “activity change, negative = growth inhibition” value is reported as -2.52%. For `O=C(COC(=O)c1cncc(Br)c1)Nc1ccc(S(=O)(=O)N2CCOCC2)cc1`, the “activity change, negative = growth inhibition” value was -12.7%. With `CCOc1ccc(C(CC(=O)O)NC(=O)Cc2ccccc2)cc1OC` (stereo not drawn) the “activity change, negative = growth inhibition” value was 4.25%. With `CCCc1nn2c(=O)cc(COC(=O)c3ccc(NC(=O)C(C)Oc4ccccc4)cc3)nc2s1` (stereo not drawn) the “activity change, negative = growth inhibition” value was -11.2%. In the case of `CN(C)C(=O)N=NC(=O)N(C)C`, the Potency is reported as 9.2 µM (active). With `CCCC(C(=O)n1nc(C)cc1C)C(NS(=O)(=O)c1ccc(C)cc1)c1ccccc1` (stereo not drawn) the Potency was 23.1 µM (active). With `Cc1occc1C(=O)NNC(=S)NCC(C)C` the “activity change, negative = growth inhibition” value was -1.82%. With `COc1ccc(C(=O)CN2C(=O)NC3(CCc4ccccc43)C2=O)c(OC)c1` (stereo not drawn) the “activity change, negative = growth inhibition” value was -6.81%. In the case of `O=C(O)CCC(=O)Nc1nc2ccc([N+](=O)[O-])cc2s1`, the “activity change, negative = growth inhibition” value is reported as 4.77%. With `Cc1ccc(S(=O)(=O)NCC(=O)NNC(=O)c2ccc(Br)cc2)cc1C` the “activity change, negative = growth inhibition” value was -12.9%. With `O=C(Cn1nc([N+](=O)[O-])nc1Br)NC1CCCCC1` the “activity change, negative = growth inhibition” value was -0.17%. With `CCCn1nc(Oc2nc(NC(C)C)nc(N(C)C)n2)ccc1=O` the “activity change, negative = growth inhibition” value was 8.56%.
